From PubChem BioAssay (NCI)
The panel holds about 83,000 compounds, 20% with a hit somewhere; the sample as a whole holds those more often.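 Method: cells in 96-well plates; compound added at one concentration; 48 h incubation; percent growth measured; values under 10 scored active.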 Unmarked numbers belong to inactive results. The source made the active and inactive calls.

The compounds below were run on SR leukemia (assay: NCI-60 one-dose screen, 48 h (100 = growth as untreated, 0 = no growth, -100 = all killed)). Conditions: 10 µM unless noted.

Row | Compound | growth
1 | COc1ccc(C(=O)/C(=N/Nc2ccccc2)c2ccc(OC)cc2)cc1 | 86%
2 | Cn1c(=O)c2[nH]c(CC(=O)O)nc2n(C)c1=O | 99.3%
3 | C=CC1=NC(C)(C)CC(C)O1 (stereo unspecified) | 113%
4 | O=C(Nc1ccccc1)c1ccco1 | 100%
5 | CCOC(=O)CNC | 93.2%
6 | Cc1cc(Cl)cc(Cc2cc(Cl)cc(C)c2O)c1O | 1.17% (active)
7 | CC12CCC3c4ccc(O)cc4CCC3C1CCC2=O (stereo unspecified) | 67.4%
8 | Cc1onc(-c2ccccc2Cl)c1C(=O)Cl | 83.8%
9 | Nc1cc(N)ncn1 | 93.9%
10 | ClCC(Cl)C1CCC(Cl)C(Cl)C1 (stereo unspecified) | 99.5%
11 | O=[N+]([O-])c1ccc(-c2nc(N(CCO)CCO)c3ccccc3n2)o1 | 2.69% (active)
12 | C=CCC(OC(C)=O)c1ccc(OC)c(OC)c1 (stereo unspecified) | 35.3%
13 | C/C(Cc1ccccc1)=N\O | 101%
14 | O=C(NCc1ccccc1)c1cccc([N+](=O)[O-])c1 | 92.4%
15 | OCc1cccnc1 | 95.1%
16 | Cc1onc(-c2c(F)cccc2Cl)c1-c1ncc(-c2ccc(Br)cc2)o1 | 13.7%
17 | CC(C)c1ncc([N+](=O)[O-])n1C | 106%
18 | Oc1ccc(CCC2CCNc3ccccc32)cc1 (stereo unspecified) | 75.7%
19 | c1ccc2[nH]c(Cc3nc4ccccc4[nH]3)nc2c1 | 100%

Row | Compound | growth
20 | CCOC(=O)C(CCC#N)(CCC#N)C(=O)OCC | 103%
21 | CCOC(=O)C(COS(C)(=O)=O)(COS(C)(=O)=O)C(=O)OCC | 90.9%
22 | CC(C)C(C)(C)C(=O)C(C)(C)C(C)(C)C | 100%
23 | CC(=O)O[C@H]1CC[C@]2(C)C3=C(C(=O)C[C@H]2C1(C)C)[C@]1(C)CC[C@H]([C@H](C)CCC(=O)O)[C@@]1(C)CC3=O | 82.6%
24 | CC(=O)OCC1CCC(COC(C)=O)CC1 (stereo unspecified) | 95.7%
25 | CC(=O)NNC(=S)N/C=C/c1c(C)ccc([N+](=O)[O-])c1[N+](=O)[O-] | 92.9%
26 | CCOC(=O)c1c[nH][nH]c1=O | 109%
27 | O=S(Cc1ccccc1)/C(=C/NC(=S)Nc1ccccc1)c1ccccc1 (stereo unspecified) | 88.4%
28 | CCOc1ccc(NC(=S)N2CCC(CCCC3CCN(C(=S)Nc4ccc(OCC)cc4)CC3)CC2)cc1 | 95.2%
29 | COc1ccc(C)cc1NC(=O)SC(C)C | 95.3% [100 µM]
30 | Nc1ncnc(Nc2ccc(C(F)(F)F)cc2)n1 | 102%
31 | Cc1c(Cl)cccc1N=C=S | 108%
32 | O=C(OC1CCCC1)c1ccccc1Cl | 104%
33 | BrCc1cccc(C[P+](c2ccccc2)(c2ccccc2)c2ccccc2)c1 | 50.3%
34 | Cc1c(-c2ccc(C3CCCCC3)cc2)nc2ccc(F)cc2c1C(=O)O | 7.53% (active)
35 | CC(=O)NC(CCc1ccc(Cl)c(Cl)c1)c1cccc(O)c(=O)c1 (stereo unspecified) | 6.21% (active)
36 | COc1cccc(C(=O)NNC(=O)c2cccc3ccccc23)c1 | 113%
37 | O=C(CCl)Nc1ccccc1SCc1cc(Cl)cc2c1OCOC2 | 31.9%
38 | CCN(CC)c1ccc2nc3ccc(N=Nc4ccc(N(C)C)cc4)cc3[n+](-c3ccccc3)c2c1 | -18.3% (active)

What follows are compounds tested on RPMI-8226 leukemia in the same assay as above. Conditions: 10 µM unless noted.

Row | Compound | growth
39 | COc1ccc(C(=O)/C(=N/Nc2ccccc2)c2ccc(OC)cc2)cc1 | 92.9%
40 | Cn1c(=O)c2[nH]c(CC(=O)O)nc2n(C)c1=O | 108%
41 | C=CC1=NC(C)(C)CC(C)O1 (stereo unspecified) | 105%
42 | O=C(Nc1ccccc1)c1ccco1 | 105%
43 | CCOC(=O)CNC | 99.7%
44 | Cc1cc(Cl)cc(Cc2cc(Cl)cc(C)c2O)c1O | -22.8% (active)
45 | CC12CCC3c4ccc(O)cc4CCC3C1CCC2=O (stereo unspecified) | 98.8%
46 | Cc1onc(-c2ccccc2Cl)c1C(=O)Cl | 99.9%
47 | Nc1cc(N)ncn1 | 105%
48 | ClCC(Cl)C1CCC(Cl)C(Cl)C1 (stereo unspecified) | 100%
49 | O=[N+]([O-])c1ccc(-c2nc(N(CCO)CCO)c3ccccc3n2)o1 | 4.26% (active)
50 | C=CCC(OC(C)=O)c1ccc(OC)c(OC)c1 (stereo unspecified) | 97.1%
51 | C/C(Cc1ccccc1)=N\O | 83.3%
52 | O=C(NCc1ccccc1)c1cccc([N+](=O)[O-])c1 | 91%
53 | OCc1cccnc1 | 102%
54 | Cc1onc(-c2c(F)cccc2Cl)c1-c1ncc(-c2ccc(Br)cc2)o1 | 22.6%
55 | CC(C)c1ncc([N+](=O)[O-])n1C | 102%
56 | Oc1ccc(CCC2CCNc3ccccc32)cc1 (stereo unspecified) | 45.2%
57 | c1ccc2[nH]c(Cc3nc4ccccc4[nH]3)nc2c1 | 71.9%

Row | Compound | growth
58 | CCOC(=O)C(CCC#N)(CCC#N)C(=O)OCC | 96.6%
59 | CCOC(=O)C(COS(C)(=O)=O)(COS(C)(=O)=O)C(=O)OCC | 110%
60 | CC(C)C(C)(C)C(=O)C(C)(C)C(C)(C)C | 96.1%
61 | CC(=O)O[C@H]1CC[C@]2(C)C3=C(C(=O)C[C@H]2C1(C)C)[C@]1(C)CC[C@H]([C@H](C)CCC(=O)O)[C@@]1(C)CC3=O | 101%
62 | CC(=O)OCC1CCC(COC(C)=O)CC1 (stereo unspecified) | 103%
63 | CC(=O)NNC(=S)N/C=C/c1c(C)ccc([N+](=O)[O-])c1[N+](=O)[O-] | 103%
64 | CCOC(=O)c1c[nH][nH]c1=O | 93%
65 | O=S(Cc1ccccc1)/C(=C/NC(=S)Nc1ccccc1)c1ccccc1 (stereo unspecified) | 103%
66 | CCOc1ccc(NC(=S)N2CCC(CCCC3CCN(C(=S)Nc4ccc(OCC)cc4)CC3)CC2)cc1 | 65.8%
67 | COc1ccc(C)cc1NC(=O)SC(C)C | 99% [100 µM]
68 | Nc1ncnc(Nc2ccc(C(F)(F)F)cc2)n1 | 109%
69 | Cc1c(Cl)cccc1N=C=S | 86.3%
70 | O=C(OC1CCCC1)c1ccccc1Cl | 102%
71 | BrCc1cccc(C[P+](c2ccccc2)(c2ccccc2)c2ccccc2)c1 | 22.6%
72 | Cc1c(-c2ccc(C3CCCCC3)cc2)nc2ccc(F)cc2c1C(=O)O | 56.1%
73 | CC(=O)NC(CCc1ccc(Cl)c(Cl)c1)c1cccc(O)c(=O)c1 (stereo unspecified) | 13.9%
74 | COc1cccc(C(=O)NNC(=O)c2cccc3ccccc23)c1 | 105%
75 | O=C(CCl)Nc1ccccc1SCc1cc(Cl)cc2c1OCOC2 | 94%
76 | CCN(CC)c1ccc2nc3ccc(N=Nc4ccc(N(C)C)cc4)cc3[n+](-c3ccccc3)c2c1 | -23.6% (active)
